Bioassay records deposited in PubChem by National Center for Advancing Translational Sciences (NCATS).
FBPA Giardia inh: qHTS Assay for Inhibitors of Fructose-1,6-bisphosphate Aldolase from Giardia Lamblia | purified Giardia FBPA | A8B2U2 | Potency, µM (titrated, usually from 59.6 µM), without a hit: at the top dose activity, negative = inhibition, actives largely listed as inhibitors | hit rate 0.71% among 290,000 | AID 2451, 2010; also: potency is read from the fitted curve at half-maximal effect; nearly all actives have a fitted effect of over 55% in size
Target sequence (A8B2U2 whole entry, looked up): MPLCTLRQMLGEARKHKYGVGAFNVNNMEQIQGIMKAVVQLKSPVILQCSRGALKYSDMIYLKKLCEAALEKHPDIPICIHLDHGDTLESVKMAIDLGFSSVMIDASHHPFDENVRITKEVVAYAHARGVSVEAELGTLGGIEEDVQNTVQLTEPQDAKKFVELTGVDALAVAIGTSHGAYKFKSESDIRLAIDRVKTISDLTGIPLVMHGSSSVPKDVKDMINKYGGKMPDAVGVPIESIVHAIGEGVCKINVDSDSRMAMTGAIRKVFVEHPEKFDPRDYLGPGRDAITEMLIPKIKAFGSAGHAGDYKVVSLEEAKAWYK
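40 nM FBPA preincubated 10 min at RT with compound (up to 57.5 uM final), then substrate plus GAPDH/TPI/NAD/arsenate coupling and diaphorase/resazurin added. Fluorescence read after 20 min at RT, 525/598 nm.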
Sm TGR block: qHTS Assay for the Inhibitors of Schistosoma Mansoni Peroxiredoxins; purified TGR, DTNB reduction, TNB absorbance 405 nm; hit rate 3% among 360,000; AID 485364, 2010; Potency, µM (doses to about 114 µM), for the others: top-dose activity change, negative = inhibition, most hits filed as inhibitors; also: potency is read from the fitted curve at half-maximal effect; nearly all actives have a fitted effect of over 60% in size
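First, TGR (20 nM dispensed) and NADPH were mixed with compound. Second, a 15 min room-temperature incubation followed. Third, further NADPH and then DTNB were added to start the reaction. Finally, TNB absorbance was monitored kinetically.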
Pf growth 48h: Primary qHTS for delayed death inhibitors of the malarial parasite plastid, 48 hour incubation | P. falciparum luciferase growth in erythrocytes, 48 h | hit rate 5.9% among 310,000 | Potency, µM (highest dose often 28.7 µM), inactives show at the highest dose activity change, negative = inhibition, actives largely listed as inhibitors; also: potency is read from the fitted curve at half-maximal effect
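Compounds are pin-transferred into medium, infected erythrocytes (2% hematocrit, 0.1% parasitemia final) are added, and plates sit one parasite generation at 37 C in 5% CO2. Detection reagent is then added and luminescence measured.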
Pf growth 96h: Primary qHTS for delayed death inhibitors of the malarial parasite plastid, 96 hour incubation. P. falciparum luciferase reporter growth, 96 h. Potency, µM (doses to about 28.7 µM), inactives show at the highest dose activity change, negative = inhibition, actives largely listed as inhibitors. hit rate 6.9% among 320,000. AID 504834, 2011; also: potency is read from the fitted curve at half-maximal effect
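96 h incubation, 37 C, 5% CO2, of luciferase-reporter P. falciparum-infected RBCs (2% hematocrit, 0.05% parasitemia final) with test compounds; endpoint luminescence.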
HCMV antiviral: qHTS Assay for inhibitors of the human cytomegalovirus (HCMV); HFF cells, HCMV-luciferase reporter, 72 h; hits give low values; activity change, negative = inhibition, % at 57.5 µM; hit rate 4.5% among 410,000; in the data active = activity change below about -60%; inconclusive = no clear call, values can overlap the other calls; inactive = above about -39%
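HFF cells seeded 16 h at 37C, treated with compounds, infected with luciferase-reporter HCMV at MOI 1 PFU/cell; luciferase read at 72 h post infection, normalized to buffer-only and Salinomycin controls.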
* hit, by the source's call; ? = inconclusive; / = no result shown; [ ] = dose if it differs, or a comment. In the library only some 14% were active in any assay of this set; here they are far more common. Unless noted, calls follow the shape of the dose curve; as a rule, active = well fitted curve in the direction sought with a large enough effect; inconclusive = small, poorly fitted or top-dose-only effect, or another doubt; inactive = no such curve, though single readings can be large; an effect the other way counts as inactive or inconclusive. % is scaled to controls: 0 for no effect and ±100 for the full control effect.

SMILES	FBPA Giardia inh	Sm TGR block	Pf growth 48h	Pf growth 96h	HCMV antiviral
CCN(CC)c1nc(N2CCN(C)CC2)nc2ccccc12	?	4%	?	401%	2
CCN(CC)C(=O)Cn1cc(C(=O)C(=O)N2CCN(c3ccc(OC)cc3)CC2)c2ccccc21	/	4%	-9%	57%	23
O=C(Cc1ccccc1)N/N=C/c1ccc([N+](=O)[O-])s1	-1%	-28%	7.4µM*	8.3µM*	-29
C/C(N)=C(/C#N)C(=O)COC(=O)c1cc(C)n(-c2ccc(F)cc2)c1C	2%	11%	8.3µM*	3.3µM*	-10
CC(C)(Oc1ccc(Cl)cc1)C(=O)NCc1ccco1	6%	7.1µM*	-1%	151%	2
COc1ccc(C(C(=O)NCc2ccccc2)N(Cc2ccco2)C(=O)c2snc(C(N)=O)c2N)cc1OC (centres undefined)	5%	7%	10µM*	14%	?
Cc1cc(C)nc(N/N=C/c2ccco2)n1	?	-13%	31%	/	28
CCOCCn1c(=O)c2c(nc3n2CCCN3CCc2ccccc2)n(C)c1=O	/	3%	?	15µM*	9
CCNC(=O)COC(=O)c1cc(-c2ccco2)nc2ccccc12	-7%	16µM*	-1%	20%	-12
O=C(Nc1ccccc1)c1ccc(Br)o1	-11%[89.2 µM]	4%	101%	72%	-62*
CC(C)c1cc(NCC2CCCO2)n2c(nc3ccccc32)c1C#N (centres undefined)	0%	-14%	6.6µM*	/	-60*
CC(=O)c1ccc(NC(=O)COC(=O)/C=C/c2cccs2)cc1	/	/	/	/	-36
CCn1cc(C(=O)NC2CCCCCC2)c(=O)c2ccc(C)nc21	-13%	-29%	?	-5%	-27
COc1ccc(C)cc1NC(=O)CSc1nnc(-c2ccco2)n1N	2%	-1%	3%	28%	17
O=C(CC1C=Cc2ccccc2N1C(=O)c1ccccc1)c1ccccc1 (centres undefined)	-8%	-3%	?	0.59µM*	-2
O=C(Nc1ccccc1N1CCOCC1)c1ccc(Br)o1	11%	6%	6%	?	-63*
COc1cccc(/C=C/C(=O)c2ccc3c(c2)OCO3)c1OC	/	-19%	4%	-2%	/
CSc1nc(O)c(Nc2ccccc2)c(=O)[nH]1	/	/	/	/	3
O=C(CNc1cccc(S(=O)(=O)N2CCOCC2)c1)Nc1ccc(C(F)(F)F)cc1	/	7%	6.6µM*	7.4µM*	-11
CCOC(=O)NC1(NC2CCCCC2)Oc2ccccc2O1	-29%	16µM*	-30%	-8%	?
C/C=C\C=C/C(=O)Nc1cccc(C2=NOC3(C2)C[C@@H](C(N)=O)N(C(=O)/C=C/CC)C3)c1 (some centres undefined)	-19%	1.8µM*	58%	59%	/
CCN(CC)CCCNC(=O)c1cnc(SC)nc1-c1ccccc1	/	3%	/	/	-2
O=C1C=C(c2ccc3[nH]ccc3c2)C[C@@H](c2ccc(Cl)cc2)C1	/	7%	2.6µM*	4.7µM*	-9
Oc1cccc(-c2ccc3nccn3c2)c1	/	/	/	/	37
Cc1ccc(S(=O)(=O)C2(C(=O)N3CCN(C4CCCCC4)CC3)CC2)cc1	3%	-22%	-4%	120%	25
SMILES	FBPA Giardia inh	Sm TGR block	Pf growth 48h	Pf growth 96h	HCMV antiviral
CCC(=O)N1CCCC(C(=O)Nc2ccc3cn[nH]c3c2)CC1 (centres undefined)	/	/	/	/	1
CCOCCn1c(=O)c2c(nc3n2CCCN3Cc2ccccc2)n(C)c1=O	-5%	1%	-22%	?	?
COc1cc(S(=O)(=O)N(Cc2ccc(C)cc2)C2CCCCC2)ccc1-n1cnnn1	-1%	9%	5.9µM*	/	-36
COc1cccc(-n2ccn(CC(=O)c3ccc(F)cc3)c(=O)c2=O)c1	/	0%	/	/	-28
O=C(Nc1c2c(nc3c1CCC3)CCCC2)c1ccccn1	0%	-12%	17%	19%	43
CCN(CC(=O)Nc1c(F)cccc1F)C(=O)C1CCN(c2ncnc3sc(C)c(C)c23)CC1	/	-3%	10µM*	?	-31
CC1CC(C)CN(C(=O)COC(=O)c2nn(C)c(=O)c3ccccc23)C1 (centres undefined)	/	-1%	6%	2%	-17
CCOC(=O)c1[nH]c(COC(=O)c2ccccc2NC(=O)c2ccco2)c(C(=O)OCC)c1C	-7%	1%	12µM*	?	-3
Oc1ccc2c3c1O[C@H]1c4oc5ccccc5c4C[C@@]4(O)[C@@H](C2)N(CC2CC2)CC[C@]314	1%	-6%	?	4.7µM*	?
O=C(NCc1ccccc1)c1ccccc1	/	/	/	/	10
CSc1ccc(CNC(=O)Cn2c(-c3cccs3)cc3cc(F)ccc32)cc1	/	-10%	/	/	-33
CN(C)CCCCCCN(C)C	/	/	3%	-8%	-6
COc1cc(C(=O)NCCCN(C)C)ccc1OCC(=O)Nc1cccc(C(F)(F)F)c1	0%	24%	?	0%	-28
COc1c(Cl)cc(Cl)cc1/C=N/NC(=O)c1nnn(-c2nonc2N)c1CN1CCC(C)CC1	-4%	-4%	?	-12%	-8
c1cncc(-c2nc3ccccc3[nH]2)c1	-25%	6%	72%	0%	6
COC(=O)[C@@]12C[C@@H](CC(=O)NCc3cccc(C(F)(F)F)c3)C(=O)N(CCc3ccc(OC)c(OC)c3)C1=CCC(C)(C)C2	/	/	/	/	65
CCOC(=O)C1CCCN(c2nc3ccccc3nc2C(C#N)C(=O)OCC)C1 (centres undefined)	-15%	-4%	?	7.4µM*	31
CNc1nc2cnc(Nc3ccc(C(F)(F)F)cc3)cc2n1-c1cc(OC)c(OC)c(OC)c1	/	/	/	/	-14
